# Measurements from ChEMBL document CHEMBL3988442, “University of Dundee, Small-Polar-MMV Screening Library” (2021).
# Out of some 48,000 compounds screened, about 13,000 (27%) showed an effect of 50% or more. Some of the results follow.
# System: Wolbachia pipientis
# Assay: Anti-Wolbachia Cell-Based Screen
# Format: functional
# Set-up: scale not given: in the data most compounds retested in dose-response had high values
# Conditions: 5 µM
row,SMILES,Percent Effect
1,CCNC(=O)c1ccoc1CN1c2ccccc2CC1C (configuration not stated),-6.269%
2,CCCn1cc(C(=O)NCCc2ccc3c(c2)OCO3)c(C)n1,-4.07%
3,Cc1nc(CO[C@H]2CN(C(=O)c3ccc[nH]3)[C@@H]3COC[C@H]23)cs1.O=C(O)C(F)(F)F,-0.1564%
4,CNS(=O)(=O)c1ccccc1N1CCN(C(=O)NC(C)C)CC1,-1.761%
5,Cc1nc(C)n(CC2CCCN(CC3CCCCC3)C2)n1 (configuration not stated),104.8%
6,CN1C(=O)[C@H]2CC[C@@H]1CN(C(=O)Nc1ccccc1C(F)(F)F)C2,-23.74%
7,O=C(Cc1ccccc1)N1CCn2cc(Cn3cncn3)nc2C1,14.97%
8,Cc1cnn(CC2CN(Cc3nc(C)c(C)o3)CCO2)c1 (configuration not stated),94.42%
9,COc1cccc(-c2ncc(CN3CC[C@H]4CC[C@@H](C3)N4)s2)c1,-2.167%
10,Cc1cccc(Cn2c3c(ccc2=O)CCN(Cc2ccoc2)CC3)n1.O=C(O)C(F)(F)F.O=C(O)C(F)(F)F,0.1669%
11,OCC1CN(Cc2nc(C(F)(F)F)cs2)c2ccccc2O1 (configuration not stated),3.254%
12,Cc1ccn(CCNc2ncnc3c2CCN(Cc2ncc[nH]2)CC3)n1,5.519%
13,O=C(c1cc(Cl)c[nH]c1=O)N1C[C@@H]2CC[C@H](C1)N(Cc1ccccc1)C2,80.73%
14,CCOCC1CN(C(=O)c2cnoc2C)Cc2cn(C)nc21.O=C(O)C(F)(F)F (configuration not stated),-24.2%
15,CCOCc1ccc(CNc2nc(OC)ncc2Cl)cc1,-6.174%
16,Cc1noc([C@@H]2C[C@H]3OCC[C@H]3N(S(=O)(=O)c3cccnc3)C2)n1.O=C(O)C(F)(F)F,-2.374%
17,CC(C)n1cnnc1CN(C)Cc1cnc(-c2cccs2)nc1,3.781%
18,Cc1nc(-c2nc(C(=O)NC3CC3)c3ccccn23)cn1C(C)C,96.1%
19,CN(C)C(=O)C1CN(c2ncccn2)CCN1C (configuration not stated),84.43%
20,c1cnnc(-c2noc(COCC3CCCO3)n2)c1 (configuration not stated),-7.3%
21,O=C(O)C(F)(F)F.c1ccc(OC2COC3(CCN(Cc4ccccn4)CC3)C2)cc1 (configuration not stated),-3.872%
22,COCC1CC2(CCN(C(=O)c3occc3C)CC2)CN1C(C)C.O=C(O)C(F)(F)F (configuration not stated),98.04%

row,SMILES,Percent Effect
1,CN(C)C[C@H]1C[C@@H](CO)CN(C(=O)c2cc(=O)[nH]c3cc(F)ccc23)C1,-10.33%
2,Cc1cc(NCC(=O)N(C)CC(F)(F)F)c(C(N)=O)cc1F,-3.816%
3,Cc1cnn(CC2CCCN2c2ncnc3c2CCC3)c1 (configuration not stated),7.449%
4,CN(C)C(C(=O)N1CCN(CC(F)(F)F)CC1)c1ccccc1F (configuration not stated),-7.118%
5,Cc1nc(CN(C)C2CCN(Cc3cccc(F)c3)C2)no1 (configuration not stated),130.9%
6,CSC(C)C(=O)N1CCC(Oc2cc(C)ccc2F)(C(=O)O)CC1 (configuration not stated),-19.74%
7,CCc1cc(NC2CCS(=O)(=O)C2)nc(N2CCCCC2)n1 (configuration not stated),-10.03%
8,Cc1cc(Cl)ccc1NCc1cnn(C2CCS(=O)(=O)C2)c1 (configuration not stated),23.97%
9,C[C@]1(O)CCN(Cc2nccs2)C[C@@H]1Oc1cccc(F)c1,121.8%
10,COCc1ccccc1C(=O)NCC(c1c(F)cccc1F)N(C)C (configuration not stated),-0.8203%
11,CC(=O)Nc1ncc(S(=O)(=O)N2CCN(C3CCCCC3)CC2)s1,-4.636%
12,CCCc1nnc(N(C)CC2CCCN(CC)C2)o1 (configuration not stated),-14.65%
13,Cc1nccn1CC1CCCN1S(=O)(=O)Cc1ccccc1 (configuration not stated),-11.24%
14,COCC1CCN(C(=O)c2cccc(S(=O)(=O)NC3CCCC3)c2)C1 (configuration not stated),8.028%
15,CC(=O)c1ccc(NCc2cc3n(n2)CCCN(S(C)(=O)=O)C3)nc1,-0.5632%
16,CNC(=O)CN(C)c1cncc(OCc2ccccc2)n1,-7.002%
17,O=C(O)C(F)(F)F.O=C([C@@H]1CCO[C@@H]2CCN(CCc3ccccc3)C[C@@H]21)N1CCCC1,117.3%
18,CCC(CNC(=O)C1CC1)(OC)c1ccccc1 (configuration not stated),-6.712%
19,CCC(CC)CN1C[C@@H]2OCCN(Cc3cnn(C)c3)[C@@H]2C1,-7.114%
20,O=C(CCc1ccccc1)N1CCCCC1C1OCCO1 (configuration not stated),-4.281%
21,COc1cccc(COCC(=O)N2CCN(CC(C)(C)O)CC2)c1,-0.1486%
22,O=C(NCCCSC1CCCCC1)C1NCCc2[nH]cnc21 (configuration not stated),-0.8236%

row,SMILES,Percent Effect
1,COCC(C)N(C)C(=O)c1ccc2nncn2c1 (configuration not stated),2.79%
2,COc1ccc2c(=O)n(CC3CCNC3)ccc2c1OC (configuration not stated),10.36%
3,c1cc(CNCc2ccnc(N3CCOCC3)c2)c2c(c1)OCCO2,-3.552%
4,CCOCC1c2c(ncn2C)CCN1C(=O)c1cscn1 (configuration not stated),99.42%
5,CC(C)C(C#N)N1CCN(Cc2nccn2CC(F)(F)F)CC1 (configuration not stated),-1.445%
6,Cc1noc(C)c1CNCC1CCN(CC(O)c2ccccc2)CC1 (configuration not stated),0.6409%
7,CCn1ncc2c1C(COC)CN(Cc1ccc(C)o1)C2 (configuration not stated),99.39%
8,COC(=O)CC1CCN(C(=O)c2ccc(-n3nnnc3C)cc2)CC1,129.7%
9,O=C(c1ccc[nH]1)N1CCN(CC2CCOc3ccccc3C2)CC1 (configuration not stated),-0.508%
10,CNC(=O)c1cccc(C2CNCCN2C(=O)c2ccn(C)n2)c1 (configuration not stated),140.8%
11,Cc1csc2c(=O)n(CCN3CCNCC3)cnc12,-1.772%
12,COc1nn(C)c2c1CCCN(C(=O)c1cscn1)C2,93.39%
13,CC(C)COC(=O)N1[C@@H](c2ccco2)[C@@H](CO)C[C@]12CCCCNC2=O,102%
14,Cc1nc(NC(=O)c2c(-n3cnnn3)sc3c2CCCC3)sc1C,119.6%
15,Cc1cc2c(c(-c3c[nH]c(C)n3)c1)OC(CN)C2 (configuration not stated),10.27%
16,Cc1cc(C)n(-c2cncc(N3CCN(C(=O)C(C)(C)C)CC3)n2)n1,6.121%
17,Cc1cc(CN2CCN(c3ccc4nncn4n3)C(C)C2)no1 (configuration not stated),0.8559%
18,CN1[C@H](Cn2cncn2)C[C@@H]2CN(C3CCOCC3)CC[C@@H]21.O=C(O)C(F)(F)F.O=C(O)C(F)(F)F,8.742%
19,CN(Cc1n[nH]c(=O)n1CCc1ccccc1F)S(C)(=O)=O,-6.047%
20,c1ccc2[nH]c(C3CCN(Cc4noc(C5CC5)n4)CC3)cc2c1,-4.924%
21,c1ccc(-c2ncc(CN3CCCCC3CCn3cccn3)cn2)nc1 (configuration not stated),-35.25%
22,CN(CCC(O)c1ccccc1)c1cc(N2CCOCC2)ncn1 (configuration not stated),3.711%

row,SMILES,Percent Effect
1,CN(C)CC1CN(Cc2csc(C3CCCC3)n2)CCO1 (configuration not stated),6.428%
2,COc1nccnc1-c1cc(NC2CCCC2)nc2[nH]ccc12,-1.982%
3,CC(C)c1nc(C2CCCN(C(=O)CS(=O)(=O)C(C)C)C2)no1 (configuration not stated),-11.89%
4,CCN(Cc1nccn1C)C(=O)c1ccc(NCc2ccc(C)o2)nc1,12.06%
5,CN(C)c1ccccc1C(=O)N1C[C@@H](CN2CCOCC2)[C@@H](CO)C1,9.943%
6,CCC(CNC(=O)c1nc(=O)[nH][nH]1)Oc1cccc(F)c1 (configuration not stated),12.08%
7,CCc1c(C)nc2cc(C3CCN(Cc4ccncc4C)C3)nn2c1O (configuration not stated),81.51%
8,Cc1nnc(CSc2ccccn2)o1,-5.067%
9,Cc1nn(C)c(N(C)C)c1CNCC(O)c1ccccc1F (configuration not stated),78.77%
10,CN(C)C(=O)CN1CC[C@H]2CN(S(C)(=O)=O)C[C@@H]2C1=O.O=C(O)C(F)(F)F,-14.63%
11,c1ccc(CCN2CCOC(Cn3cccn3)C2)nc1 (configuration not stated),5.708%
12,Cc1occc1C(=O)N1CCC2(CCN(Cc3nccs3)C2)CC1.O=C(O)C(F)(F)F,-10.35%
13,CC(C)c1n[nH]c(C2CN(C(=O)c3csnn3)CCO2)n1 (configuration not stated),4.906%
14,Cc1cccc(CN2CCC(N(C)Cc3nnc(C4CC4)n3C)C2)c1 (configuration not stated),125.1%
15,Cc1nc(-c2ccoc2)n(CC(=O)N(C)CC(C)C)c1C,99.79%
16,CN(C(=O)c1ccc(C2CCCO2)s1)C1CCS(=O)(=O)CC1 (configuration not stated),4.966%
17,CC(C)c1nc2c(n1C)CCN(CC(=O)Nc1ccc(Cl)cn1)C2,6.553%
18,Cc1noc(C)c1CNC(=O)c1ccc(NC2CC2)nc1,4.161%
19,CS(=O)(=O)NCc1ncn2c1CN(C(=O)C1CCCO1)CCC2 (configuration not stated),106.6%
20,NC(=O)CN1CCC(C(=O)NCc2ccc3c(c2)OCCCO3)CC1,-4.067%
21,O=C(O)C[C@@H]1CCN(C(=O)C2CCCC2)C[C@@H]1CCN1CCCCC1,3.998%
22,COc1cccc(COCC(=O)N2CCCC(c3cc(C)[nH]n3)C2)c1 (configuration not stated),9.679%

row,SMILES,Percent Effect
1,CCCN1CCC(NC(=O)NCCc2nc(CC)c(C)s2)CC1,16.1%
2,CNC(=O)[C@H]1C[C@@H]2CN(C(=O)c3ccc(C)o3)C[C@@H]2N1S(C)(=O)=O,94.93%
3,Cc1nc(NC(=O)c2c(-n3cnnn3)sc(C)c2C)sc1C,111.3%
4,CCOCC1CN(C(=O)COc2ccccc2C)Cc2ncn(C)c21.O=C(O)C(F)(F)F (configuration not stated),-10.67%
5,O=C(c1ccc(-n2cccn2)nc1)N1CCC(c2ccn[nH]2)C1 (configuration not stated),151%
6,O=C(NCc1cnn2cccnc12)c1cccc(CC2CCNCC2)c1,4.069%
7,C[C@@H]1CN(C2CCN(c3ccccc3)CC2)CC[C@@]1(O)C1CCOCC1,103.2%
8,CCn1cc(NC(=O)NCc2ccc3c(c2)OCO3)cn1,135.2%
9,CN(C)CCNc1cc(-c2ncccc2Cl)c2cc[nH]c2n1,-5.947%
10,CCOCC1CN(C(=O)C2CCOCC2)Cc2cnn(C)c21 (configuration not stated),76.58%
11,CN(C)Cc1cc(=O)n2c(n1)CN(C(=O)c1ccc[nH]1)CCC2.O=C(O)C(F)(F)F,95.26%
12,O=C(c1cccnc1)N1CCCC(c2cc(C(F)F)n3ncnc3n2)C1 (configuration not stated),1.815%
13,COCCOC[C@]1(CNC(=O)c2ccc(OC)cc2)C[C@@H](O)[C@@H](O)C1,-0.4241%
14,CC(C)CCNC(=O)CCc1ccnc2ccccc12,-1.133%
15,CCn1c(C2CCN(C(=O)c3ccc4sc(C)nc4c3)CC2)n[nH]c1=O,-3.012%
16,CSc1ccsc1C(=O)N1CCN(CC(C)(C)O)CC1,6.232%
17,COc1ncccc1CN1C[C@H](C(=O)N2CCCO2)[C@@H]2CCO[C@@H]2C1,0.1445%
18,CCCn1cnc2c1CN(S(=O)(=O)Cc1ccccc1)[C@H](C(=O)OC)C2,-5.674%
19,COc1cc(CNCCC(N)=O)c2c(c1)CC(C)O2 (configuration not stated),0.4704%
